Structures can show the parent of a compound that is named as a salt.
These compounds were tested on MARIMO (assay: cell viability relative to vehicle control; higher = less cytotoxic). Conditions: 10 µM; SRSF2 genotype: SRSF2 P95H/wt.
Procedure, shortened: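 After removal of identity-inconsistent compounds, the Selleck bioactive, kinase and epigenetic probe libraries were screened on CRISPR-edited mutant clones and isogenic wild-type clones of four leukaemia lines. Plates were 384-well, each well holding 2000 cells in 50 µL medium and receiving a single 10 µM acoustically dispensed dose. CellTiter-Glo luminescence was read 48 h later, after the supernatant was taken off. Genedata Screener was used to express viability as percent of the on-plate vehicle control.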

Compound | cell viability
CCOC(=O)Nc1ccc(NCc2ccc(F)cc2)cc1N [Retigabine 2HCl] | 91.6%
Cn1c(COP(=O)(NCCBr)NCCBr)cnc1[N+](=O)[O-] | 39.3%
NC(=O)CN1CCCC1=O [Piracetam] | 102%
CC(C)c1ccc2c(c1O)CC[C@H]1C3=C(CC[C@]21C)C(=O)OC3 [Triptophenolide] | 70.3%
C#C[C@]1(O)C=C[C@H]2[C@@H]3CCC4=CC(=O)CC[C@@H]4[C@H]3CC[C@@]21CC [Gestodene] | 90.9%
Cc1cccc(Cc2c[nH]cn2)c1C [Detomidine HCl] | 103%
CCCN1C[C@H](CSC)C[C@@H]2c3cccc4[nH]cc(c34)C[C@H]21 [Pergolide mesylate] | 91.7%
O=c1ccc2ccc3occc3c2o1 [Isopsoralen] | 100%
CNCC(O)c1ccc(O)cc1 (stereo not given) [Synephrine (Oxedrine)] | 103%
CCO[C@H]1O[C@@H]2O[C@@]3(C)CC[C@H]4[C@H](C)CC[C@@H]([C@H]1C)[C@@]24OO3 [Arteether] | 62.3%
C[C@](O)(COc1ccc(C#N)cc1)C(=O)Nc1ccc(C#N)c(C(F)(F)F)c1 | 98.7%
CCN(CC)CCOC(=O)C(O)(c1ccccc1)c1ccccc1 [Benactyzine hydrochloride] | 93%
C[N+]1(C)CCCC(OC(=O)C(O)(c2ccccc2)c2ccccc2)C1 (stereo not given) [mepenzolate bromide] | 103%
Cc1ccccc1-n1c(Cn2ncc3c(N)ncnc32)nc2cccc(C)c2c1=O | 90.7%
C=CC[C@]1(O)CC[C@H]2[C@@H]3CCC4=CC(=O)CCC4=C3C=C[C@@]21C [Altrenogest] | 99.9%
CN1C2CCC1CC(O)C2 (stereo not given) [Tropine] | 104%
Cc1ccccc1-n1c(CF)nc2ccc(N)cc2c1=O [Afloqualone] | 84.5%
CNCC(=O)c1ccc(O)c(O)c1 [Adrenalone HCl] | 91.8%

Compound | cell viability
CC(=O)O[C@H]1C(=O)[C@@]2(C)[C@H]([C@H](OC(=O)c3ccccc3)[C@]3(O)C[C@H](O)C(C)=C1C3(C)C)[C@]1(OC(C)=O)CO[C@@H]1C[C@@H]2O | 100%
Nc1ncnc2c1ccn2[C@@H]1O[C@H]([C@H](O)c2ccccc2)[C@@H](O)[C@H]1O | 83.5%
CN1CCCCC1Cn1cc(C(=O)c2cc([N+](=O)[O-])ccc2I)c2ccccc21 (stereo not given) | 84.2%
CC(=O)Nc1ccc(Cc2ccc(NC(C)=O)cc2)cc1 | 105%
NC(=O)CN1CC(c2ccccc2)CC1=O (stereo not given) [Phenylpiracetam] | 102%
CC(C)c1ccc(CO)cc1 [4-Isopropylbenzyl Alcohol] | 99.9%
O=C(c1ccccc1O)c1[nH]c(Cl)c(Cl)c1-n1c(C(=O)c2ccccc2O)cc(Cl)c1Cl [Marinopyrrole A (Maritoclax)] | 24.9%
CCN1CCN(C(=O)Cc2ccc(Nc3ncc(F)c(Nc4ccc(C(=O)Nc5ccccc5Cl)cc4)n3)cc2)CC1 [Aurora A Inhibitor I] | 0.53%
C=C[C@H]1CN2CC[C@H]1C[C@H]2[C@H](O)c1ccnc2ccccc12 [Cinchonidine] | 94.6%
O=c1ccc2cc(O[C@@H]3O[C@H](CO)[C@@H](O)[C@H](O)[C@H]3O)c(O)cc2o1 [Aesculin (Esculin)] | 96.9%
C[N+](C)(C)CCCCCCCCCC[N+](C)(C)C [Decamethonium Bromide] | 98.9%
CC[C@H]1CN2CC[C@H]1C[C@H]2[C@H](O)c1ccnc2ccc(OC)cc12 [Hydroquinine] | 97.5%
O=C(O)CCCCCCCCCO [10-Hydroxydecanoic acid] | 97.8%
COC1=CC23CCN(C)C(Cc4ccc(OC)c(O)c42)C3=CC1=O (stereo not given) [Sinoacutine] | 103%
COc1ccc(C(=O)N2CCCC2=O)cc1 [Aniracetam] | 107%
CC(C)=CCCC(C)(O)C1CCC2(C)C1C(O)CC1C3(C)CCC(OC4OC(CO)C(O)C(O)C4O)C(C)(C)C3CCC12C [(20R)Ginsenoside Rh2] | 101%
c1cc2c(cc1[C@H]1OC[C@H]3[C@@H]1CO[C@H]3c1ccc3c(c1)OCO3)OCO2 [Asarinin] | 91.7%

Same assay, conditions: 10 µM; SRSF2 genotype: SRSF2 wt/wt

Compound | cell viability
CCOC(=O)Nc1ccc(NCc2ccc(F)cc2)cc1N [Retigabine 2HCl] | 103%
Cn1c(COP(=O)(NCCBr)NCCBr)cnc1[N+](=O)[O-] | 56%
NC(=O)CN1CCCC1=O [Piracetam] | 102%
CC(C)c1ccc2c(c1O)CC[C@H]1C3=C(CC[C@]21C)C(=O)OC3 [Triptophenolide] | 62.5%
C#C[C@]1(O)C=C[C@H]2[C@@H]3CCC4=CC(=O)CC[C@@H]4[C@H]3CC[C@@]21CC [Gestodene] | 97.2%
Cc1cccc(Cc2c[nH]cn2)c1C [Detomidine HCl] | 95.3%
CCCN1C[C@H](CSC)C[C@@H]2c3cccc4[nH]cc(c34)C[C@H]21 [Pergolide mesylate] | 103%
O=c1ccc2ccc3occc3c2o1 [Isopsoralen] | 101%
CNCC(O)c1ccc(O)cc1 (stereo not given) [Synephrine (Oxedrine)] | 98.5%
CCO[C@H]1O[C@@H]2O[C@@]3(C)CC[C@H]4[C@H](C)CC[C@@H]([C@H]1C)[C@@]24OO3 [Arteether] | 64.4%
C[C@](O)(COc1ccc(C#N)cc1)C(=O)Nc1ccc(C#N)c(C(F)(F)F)c1 | 94.2%
CCN(CC)CCOC(=O)C(O)(c1ccccc1)c1ccccc1 [Benactyzine hydrochloride] | 98.4%
C[N+]1(C)CCCC(OC(=O)C(O)(c2ccccc2)c2ccccc2)C1 (stereo not given) [mepenzolate bromide] | 112%
Cc1ccccc1-n1c(Cn2ncc3c(N)ncnc32)nc2cccc(C)c2c1=O | 93.7%
C=CC[C@]1(O)CC[C@H]2[C@@H]3CCC4=CC(=O)CCC4=C3C=C[C@@]21C [Altrenogest] | 102%
CN1C2CCC1CC(O)C2 (stereo not given) [Tropine] | 110%
Cc1ccccc1-n1c(CF)nc2ccc(N)cc2c1=O [Afloqualone] | 95.7%
CNCC(=O)c1ccc(O)c(O)c1 [Adrenalone HCl] | 92.3%

Compound | cell viability
CC(=O)O[C@H]1C(=O)[C@@]2(C)[C@H]([C@H](OC(=O)c3ccccc3)[C@]3(O)C[C@H](O)C(C)=C1C3(C)C)[C@]1(OC(C)=O)CO[C@@H]1C[C@@H]2O | 96.6%
Nc1ncnc2c1ccn2[C@@H]1O[C@H]([C@H](O)c2ccccc2)[C@@H](O)[C@H]1O | 95.3%
CN1CCCCC1Cn1cc(C(=O)c2cc([N+](=O)[O-])ccc2I)c2ccccc21 (stereo not given) | 103%
CC(=O)Nc1ccc(Cc2ccc(NC(C)=O)cc2)cc1 | 106%
NC(=O)CN1CC(c2ccccc2)CC1=O (stereo not given) [Phenylpiracetam] | 96.9%
CC(C)c1ccc(CO)cc1 [4-Isopropylbenzyl Alcohol] | 110%
O=C(c1ccccc1O)c1[nH]c(Cl)c(Cl)c1-n1c(C(=O)c2ccccc2O)cc(Cl)c1Cl [Marinopyrrole A (Maritoclax)] | 21.3%
CCN1CCN(C(=O)Cc2ccc(Nc3ncc(F)c(Nc4ccc(C(=O)Nc5ccccc5Cl)cc4)n3)cc2)CC1 [Aurora A Inhibitor I] | 3.65%
C=C[C@H]1CN2CC[C@H]1C[C@H]2[C@H](O)c1ccnc2ccccc12 [Cinchonidine] | 97.5%
O=c1ccc2cc(O[C@@H]3O[C@H](CO)[C@@H](O)[C@H](O)[C@H]3O)c(O)cc2o1 [Aesculin (Esculin)] | 97.7%
C[N+](C)(C)CCCCCCCCCC[N+](C)(C)C [Decamethonium Bromide] | 102%
CC[C@H]1CN2CC[C@H]1C[C@H]2[C@H](O)c1ccnc2ccc(OC)cc12 [Hydroquinine] | 111%
O=C(O)CCCCCCCCCO [10-Hydroxydecanoic acid] | 101%
COC1=CC23CCN(C)C(Cc4ccc(OC)c(O)c42)C3=CC1=O (stereo not given) [Sinoacutine] | 101%
COc1ccc(C(=O)N2CCCC2=O)cc1 [Aniracetam] | 109%
CC(C)=CCCC(C)(O)C1CCC2(C)C1C(O)CC1C3(C)CCC(OC4OC(CO)C(O)C(O)C4O)C(C)(C)C3CCC12C [(20R)Ginsenoside Rh2] | 102%
c1cc2c(cc1[C@H]1OC[C@H]3[C@@H]1CO[C@H]3c1ccc3c(c1)OCO3)OCO2 [Asarinin] | 104%
